Compound activity from PubChem.
Many of the other results were omitted from the sample, so hits are more common in it than they were.
Methyltransferases = Primary Screen for Target Class Profiling of Small Molecule Inhibitors of Methyltransferases | purified enzyme, MTase-Glo SAH luminescence; hits give low values | calls only at 40 µM | actives 3.9% (n = 25,000); call rule not given here
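Each enzyme was reacted with SAM and its substrate, with compounds tested once at 40 uM; SAH formed was read by MTase-Glo luminescence.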
Large screens that a line does not name were inactive; ! = not confirmed by another sample.

CC(C)CCn1c(=O)c2ccc(C(=O)NC3CCCC3)cc2n2c(=O)n(C)nc12	none
Cc1ccc(NS(=O)(=O)c2ccc3c(c2)[C@H]2C=CC[C@H]2[C@@H](c2cccc(Cl)c2)N3)cc1C	none
Cn1cc(-c2ccc(F)c(C(F)(F)F)c2)nc1C1CCN(c2ncnc3[nH]ncc23)CC1	Methyltransferases active
O=C(Cn1nc2n(CCc3ccccc3)c(=O)c3ccccc3n2c1=O)Nc1ccc2c(c1)OCO2	none
CC(C)NC(=O)c1ccc2c(=O)n(C(C)C)c3nn(CC(=O)Nc4ccccc4F)c(=O)n3c2c1	none
Cc1cc(S(=O)(=O)NCCN2CCOCC2)ccc1Cl	none
CCc1cccc(N2C(=O)c3cc(C(=O)OC)nn3CC2(C)C(=O)NC2CCCCCC2)c1 (stereo not drawn)	none
C[N+]1(C)[C@@H]2C[C@@H](OC(=O)C(O)(c3cccs3)c3cccs3)C[C@H]1[C@@H]1O[C@@H]12	none
COc1ccc2c(Oc3ccc(NC(=O)c4c(C)n(CC(C)(C)O)n(-c5ccccc5)c4=O)cc3F)ccnc2c1	Methyltransferases active
O=C(NCc1cccnc1)C1CN(S(=O)(=O)C2CC2)CC12CCCCC2 (stereo not drawn)	none
CN1C(=O)c2cc(NC(=O)c3ccc4c(c3)OCO4)ccc2N2CCN=C12	none
C/C=C(\C)C(=O)O[C@@H](C)[C@H]1CC[C@]2(O)C3CCC4C[C@@H](OC5CC(OC)C(OC6CC(OC)C(OC7CC(OC)C(OC8OC(C)C(OC9OC(CO)C(O)C(O)C9O)C(OC)C8O)C(C)O7)C(C)O6)C(C)O5)CC[C@]4(C)C3[C@H](O)[C@@H](O)[C@]12C (stereo partly drawn)	none
O=C(NC[C@H]1O[C@@H](CO)[C@@H](O)[C@H]1N1CCCC1)c1ccc(F)c(Cl)c1	none
CCCCNc1nc2c(-c3ccc(C)cc3)nnn2c2ccccc12	none
CN(C)C/C=C/C(=O)Nc1cccc(C(=O)Nc2cccc(Nc3ncc(Cl)c(-c4c[nH]c5ccccc45)n3)c2)c1	Methyltransferases active
COC(=O)c1ncn2c1C(=O)N(c1ccc(C)c(C)c1)C(C)(C(=O)NC1CCCC1)C2 (stereo not drawn)	none
COC(=O)/C=C/C12COC(C)(C)C1C(O)C(OC(C)=O)C1(C)C2CCC2(C)C(c3ccoc3)OC(=O)C3OC321 (stereo not drawn)	none
Oc1ccc(/C=C/c2cc(O)cc(O)c2)cc1	none
Cc1ccc(C(=O)Nc2ccc(S(=O)(=O)O)c3cc(S(=O)(=O)O)cc(S(=O)(=O)O)c23)cc1NC(=O)c1cccc(NC(=O)Nc2cccc(C(=O)Nc3cc(C(=O)Nc4ccc(S(=O)(=O)O)c5cc(S(=O)(=O)O)cc(S(=O)(=O)O)c45)ccc3C)c2)c1	Methyltransferases active
CC1(C(=O)NC2CCCCCC2)Cn2c(ccc2-c2ccco2)C(=O)N1Cc1cccs1 (stereo not drawn)	none
CCN1C(=O)c2cc(C(=O)N3CCN(c4ccccc4)CC3)nn2CC1(C)C(=O)NC1CCCC1 (stereo not drawn)	none
Cc1ccccc1CN1C(=O)c2ccc(-c3ccccc3)n2CC1(C)C(=O)NC1CCC(C)CC1 (stereo not drawn)	none
CCc1cc2c(cc3n2CC(C)(C(=O)NC2CCCCC2)N(Cc2ccccc2Cl)C3=O)s1 (stereo not drawn)	none
COc1cccc(N2C(=O)NC(=NC3CCCCC3)C23CCN(CC2CC2)C3)c1 (stereo not drawn)	none
C=C1[C@H]2CCC3[C@]4(C)CCC[C@@](C)(C(=O)O)C4CC[C@]3(C2)[C@H]1OC(C)=O (stereo partly drawn)	none
COc1ccc(-c2cc3n(n2)CC(C)(C(=O)NC2CCCCC2)N(Cc2ccccn2)C3=O)cc1 (stereo not drawn)	none
COc1cc(CO)cc(OC)c1O[C@@H]1O[C@H](CO)[C@@H](O)[C@H](O)[C@H]1O	none
Cc1cccc(C(=O)N2CCCCCCN(C)C(=O)[C@@H]3CCC[C@@H]32)c1	none
C[C@@H](O[C@H]1OCCN(Cc2n[nH]nc2CN(C)C)[C@H]1c1ccc(F)cc1)c1cc(C(F)(F)F)cc(C(F)(F)F)c1	none
COc1ccc2c(OCc3nnc4ccc(-c5ccccc5)nn34)ccnc2c1	none
CC(=O)OC1CC(=O)C2(C)C3CC4=C(OC(C)CC4=O)OC3(C)CCC2C1(C)C (stereo not drawn)	Methyltransferases active
Oc1ccc(/C=C/c2ccc(/C=C/c3ccc(O)cc3)c(Br)c2)cc1	none
COc1cccc(CN2C(=O)c3cc4ccccc4n3CC2(C)C(=O)NCc2ccccc2OC)c1 (stereo not drawn)	none
CCOc1ccccc1CN1C(=O)c2cc(-c3ccco3)nn2CC1(C)C(=O)NC1CCCCC1 (stereo not drawn)	none
C[C@@H]1O[C@@H](O[C@@H]2[C@@H](O)[C@@H](O)[C@H](O[C@@H]3[C@@H](O)[C@@H](O[C@]4(CO)O[C@H](CO)[C@@H](O)[C@@H]4OC(=O)/C=C/c4ccc(O)cc4)O[C@H](CO)[C@H]3OC(=O)/C=C/c3ccc(O)cc3)O[C@H]2C)[C@H](O)[C@H](O)[C@H]1O	none
O=C1NC2(CN([S+](=O)([O-])c3ccccc3)C2)Oc2ccccc21	none
CCN(C1CCOCC1)C1CN(C(=O)C2CCCCC2)C1	none
COc1ccccc1CNS(=O)(=O)c1cc2c(cc1Cl)n(C)c(=O)n2C	none
CCC1c2ccc(C)n2CCN1C(=O)Nc1ccc(C)cc1Cl (stereo not drawn)	none
CSc1ccc(CCNC(=O)CCn2ccc3cc(S(=O)(=O)N4CCCCC4)ccc32)cc1	none
CSc1ccc(CNC(=O)c2cc3n(n2)CC(C)(C(=O)NCc2ccc(C)cc2)N(C)C3=O)cc1 (stereo not drawn)	none
CCC(=O)N1CCOc2c(cc(-c3ccc(OC)c(OC)c3)cc2OC[C@H]2CCCN(C)C2)C1	Methyltransferases active!
Cn1nc2n(c1=O)CCC(NS(=O)(=O)c1cccnc1)CC2 (stereo not drawn)	none
COc1ccc(CN2CCN(C3CCN(c4ccccc4)CC3)CC2CCO)cc1C (stereo not drawn)	none
CC1(C)CC[C@]2(C(=O)O[C@@H]3O[C@H](CO)[C@@H](O)[C@H](O)[C@H]3O)CC[C@]3(C)C(=CCC4[C@@]5(C)C[C@@H](O)[C@H](O)C(C)(C)C5CC[C@]43C)C2[C@@H]1O (stereo partly drawn)	Methyltransferases active
Cc1cccc(N2CCN(C(=O)CCc3nnc4n(CC(C)C)c(=O)c5ccccc5n34)CC2)c1C	Methyltransferases active
CC(C)c1ccc(CO)cc1O[C@@H]1O[C@H](CO)[C@@H](O)[C@H](O)[C@H]1O	none
CCCN1C(=O)c2cc(C(=O)NCCN3CCN(CC)CC3)nn2CC1(C)C(=O)NC1CCCC1 (stereo not drawn)	none
CC[C@H](C)C(=O)O[C@H]1CCC=C2C=C[C@H](C)[C@H](CC[C@@H]3C[C@@H](O)CC(=O)O3)[C@H]21	Methyltransferases active
CN(C)CCCNc1nc(CN2CCN(C(c3ccc(Cl)cc3)c3ccc(Cl)cc3)CC2)nc2ccccc12	Methyltransferases active
COc1ccc(CNc2nc3c(S(=O)(=O)c4ccc(Br)cc4)nnn3c3ccccc23)cc1	none
COc1c2cc(c(O[C@@H]3O[C@H](CO)[C@@H](O)[C@H](O)[C@H]3O)c1OC)CCCCC(O)CCc1ccc(O)c-2c1 (stereo partly drawn)	Methyltransferases active
COc1cc2c(cc1O)CC[C@@H]1[C@@H]2CC[C@]2(C)[C@@H](O)CC[C@@H]12	Methyltransferases active
CCOC(=O)N1CCC(NC(=O)c2ccccc2C2CCNC2)CC1 (stereo not drawn)	none
CN(C)C/C=C/C(=O)Nc1cccc(C(=O)Nc2ccc(Nc3nccc(-c4cccnc4)n3)cc2)c1	Methyltransferases active
Cc1cccc(-c2[nH]c(CNc3ccccc3F)nc2-c2ccc3ncnn3c2)n1	none
CCN1CCN(CCNC(=O)c2cc3n(n2)CC(C)(C(=O)NCc2ccccc2)N(C)C3=O)CC1 (stereo not drawn)	none
Cc1ccc(O)c(N=Nc2ccccc2)n1	Methyltransferases active
NC(=O)c1ccccc1	none
Cc1ccccc1CN1CC2(COCC1=O)CN(c1ccc(C(F)(F)F)cn1)C2	none
Cc1ccc(N2C(=O)c3ccc(-c4ccco4)n3CC2(C)C(=O)NC2CCCC2)c(C)c1 (stereo not drawn)	none
Cc1ccccc1NC(=O)CSc1nnc2n(CC(C)C)c(=O)c3cc(F)ccc3n12	none
CCCN1C(=O)c2c(C(=O)NCc3ccc(CC)cc3)ncn2CC1(C)C(=O)NCc1ccc(F)cc1 (stereo not drawn)	none
O=C(C1CCN([S+](=O)([O-])c2cccs2)C1)N1CCC(c2nc3ncccc3[nH]2)CC1 (stereo not drawn)	none
